We go through 40 sequences from the supplement of paper PMC6555819.

The test deals with VDR:RXRa (NR concentration 270 nM, RXRa partner concentration 90 nM). The experiment in a line: PBM binding z-score (relative to random genomic background probes); higher = stronger binding; sequences stand for … in GC…GCGATTGACAGCGTAGAATGAAGG
Here is the method:
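Protein-binding microarray (Agilent 4x180K custom design, double-stranded 60-nt probes: 5' GC cap, 34-nt variable region, 24-nt constant primer region; full probe sequence given). Purified or IVT nuclear receptor:RXRα heterodimers (3:1 NR:RXRα, mostly 270:90 nM) or homodimers were incubated for 1 h in PBS with 2% milk and no ligand, then detected with Alexa488 antibodies. Fluorescence from o1-orientation probes (~5 replicates averaged) was converted to z-scores against 500 random hg19 background probes. Variable regions are seed direct-repeat (DR0–DR5) sites, all their single-nucleotide variants and half-site ablations.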
TAGCCTAGGTCATTCAGGGGCCAGTATTGAAAGC showed a PBM binding z-score of 3.18.
The result for TGAATGAGGATATAAGATCAGGGAACGTTGCAAA reads -0.113.
Sequence TCGAGTAGGTGACCAATGGGGCATTCAGCTTTCT returned a PBM binding z-score of -0.154.
Sequence TCTGCTAGGTCAGTTGTTCAGCTAACGAGCTGCC registered a PBM binding z-score of -0.272.
Turning to ACTAGCAGGCAAAGTTTGGGTCACTCAAACAAAG, the PBM binding z-score came out at 0.478.
For CCTCGTAGGACAACAGGAGGTCAGAGCTGCCAGA, the PBM binding z-score was determined as 1.64.
Turning to TATACAGGGTCAAGGGCCAGAGTACGAATGTCGA, the PBM binding z-score was determined as 4.43.
The same measure for AGTCAAAGTTCTGGACGAGGTAACGTAAAGCACG: -0.216; for GCTGCTAGGTGAGGTTGGTCAGCTAACGGGTACG: -0.472.
The result for GATACAGGGTCAGCTAGAGGCCAAAGTATGGAAA reads 4.26.
The same measure for CGGCAAAGTTCAACTAAGGTAACGTAAAGCACGC: 4.67; for CCTACTGGGCCAAGGTCAATGATCAGTCAAAGCA: 2.24.
Regarding CTACCAAGGTGAACAAGGTCGTTTATTACTATTC, the PBM binding z-score worked out at 6.54.
The result for ATCGAAAGGTCGAGGTGAGTATGGAGAAAGGGAA reads 2.59; that for TCTTGTAGTTCAAAGGTTAAGAAAGCCGAAGCCT, 3.68.
Regarding ATCGAAAGGTCGACGAGGTAAGTATACACCGTTT, the PBM binding z-score came to 4.59.
The result for CCTCGGAGGACAACAGGAGGTCAGAGCCGCCAGA reads 1.58.
The result for ATCTCTAGGTAAGACTCACTTCAGTGAAGAACGC reads 0.175; that for TTACCAAGGTGAGGTGAGGTCGTTGATCCAACTC, 4.3; that for TCATATAGGTAAAGGTGAAGGTCGAACGATATGA, 1.63.
CGTCCAAGGACAAAGGTCAGTGAAGAGATGACGG displayed a PBM binding z-score of 2.64.
The same measure for ACAGACAGGTGCGTGAAGGTAACTCAGCTGGACG: -0.488; for GCTATTAGTTCAAAGGGCAACCGAATGATTCTCG: 2.63.
The same measure for CCAGACAGGTGACAAGGTAACTCAGCCTCGATTA: 0.0377; for ACTAGCAGGCCAAGTGTGGGTCACTCAAACAAAG: 0.53; for CAGCCTATGTCAGGGCCAGTATAGGAGGAACGTT: -0.493.
The result for CAAACTAGGTCAAGGTCAAAGGCGGTTTGTGCCA reads 4.87; that for TCATATAGGTATTACAGGTGAAAGTCGGCATCTA, 1.34; that for CCAGACAGGTGAGAAGATAACTCAGCCTCGATTA, 0.035.
With GCTGCTAGGTCAAATGATGGTCAGCTAAAGCTCG, the PBM binding z-score was 1.96.
The result for TTAGCAAGGTGAAGGTCGTTGATCCCTCTGTAGA reads 0.964; that for GGAACGAGCGCAAGTTGATAGCAGAGTTTGATGG, -0.693.
The result for CGTCCAAGGTCAAGGTCGGTGAAAGAGACTCGAA reads 4.2; that for AGAAGGAGGTTACCAAAGATCAGGGAAACGCTTG, 0.838.
As to CCTAGCACGCCAATCTGGGTCACTCAAGGCTTGA, the PBM binding z-score stood at 0.379.
In turn, AGAACGAGGGCAATGAGTTGAAAGCACGGGTGGC had a PBM binding z-score of 5.39.
CTACCAAGGTGAACAAAGTCGTTGATTACTATTC displayed a PBM binding z-score of 0.601.
The result for AGAACGAGGGCAAAGAGTTGATAGCACGGGTGGC reads 4.29; that for CTACCAAGATGAACAAGGTCGTTGATTACTATTC, 2.52; that for TTTCAAAGTTCAAAGGTAACGTAAGTATCCACAC, 5.06.
